Results on one sequence are retold here after PMC7862700, “An all-to-all approach to the identification of sequence-specific readers for epigenetic DNA modifications on cytosine”.

Holding throughout (experiment): DAPPL (digital affinity profiling via proximity ligation, sequencing); 10 mM Tris-HCl pH 7.5, 50 mM NaCl, 1 mM DTT, 4% glycerol, room temperature, 30 min; GST-TFs on glutathione beads, 16-mer random dsDNA library, 0.1% formaldehyde crosslink after washing; high values mean tight binding
One test addresses T1, FEV (Homo sapiens, UniProt Q99581 1-238).
T1 sequence: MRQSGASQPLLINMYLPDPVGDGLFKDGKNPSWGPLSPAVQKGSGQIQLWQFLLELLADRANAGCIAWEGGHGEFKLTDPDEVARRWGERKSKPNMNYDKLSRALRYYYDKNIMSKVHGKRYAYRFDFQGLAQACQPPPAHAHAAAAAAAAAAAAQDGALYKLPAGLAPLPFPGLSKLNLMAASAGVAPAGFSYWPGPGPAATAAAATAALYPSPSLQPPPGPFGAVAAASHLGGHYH
The following applies: protein: recombinant; tags: N-terminal GST; dsDNA, one strand shown. The gist of the method: (§1)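 Pools were built from human transcription factors expressed in yeast as GST fusions, captured on glutathione beads and DNA-barcoded, along with a tag-only sample. Incubation with 200 nmole of a 16-mer random double-stranded DNA library lasted 30 min at room temperature in Tris/NaCl/DTT/glycerol buffer, and was followed by washing, 0.1% formaldehyde crosslinking, proximity ligation, PCR amplification and Illumina NextSeq500 sequencing. Binding signal is the quotient of each hexamer's read frequency for a factor and its frequency for the tag-only sample.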

The next test deals with ETV5 (Homo sapiens, UniProt P41161 1-510). The following applies: protein: recombinant; tags: N-terminal GST; dsDNA, one strand shown. A digest of the protocol: as §1
The target in another test is HSF1 (Homo sapiens, UniProt Q00613 1-529). To be noted: protein: recombinant; tags: N-terminal GST; chain copies: 3; dsDNA, one strand shown. The gist of the method: as §1
In a further test the target is T2, SPIC (Homo sapiens, UniProt Q8N5J4 1-248).
T2 sequence: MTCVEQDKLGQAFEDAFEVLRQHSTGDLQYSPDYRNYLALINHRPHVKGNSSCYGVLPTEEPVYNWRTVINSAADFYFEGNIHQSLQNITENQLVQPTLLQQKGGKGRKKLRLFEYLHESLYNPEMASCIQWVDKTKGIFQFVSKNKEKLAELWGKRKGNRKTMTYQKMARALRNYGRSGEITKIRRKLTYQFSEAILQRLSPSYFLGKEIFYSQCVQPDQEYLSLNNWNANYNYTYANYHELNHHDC
To be noted: protein: recombinant; tags: N-terminal GST; dsDNA, one strand shown. The gist of the method:
as §1

The target of another test is ELF4 (Homo sapiens, UniProt Q99607 1-663). To be noted: protein: recombinant; tags: N-terminal GST; dsDNA, one strand shown. The gist of the method:
as §1

A further test has as its target T3, ELK4 (Homo sapiens, UniProt P28324-2 1-405).
T3 sequence: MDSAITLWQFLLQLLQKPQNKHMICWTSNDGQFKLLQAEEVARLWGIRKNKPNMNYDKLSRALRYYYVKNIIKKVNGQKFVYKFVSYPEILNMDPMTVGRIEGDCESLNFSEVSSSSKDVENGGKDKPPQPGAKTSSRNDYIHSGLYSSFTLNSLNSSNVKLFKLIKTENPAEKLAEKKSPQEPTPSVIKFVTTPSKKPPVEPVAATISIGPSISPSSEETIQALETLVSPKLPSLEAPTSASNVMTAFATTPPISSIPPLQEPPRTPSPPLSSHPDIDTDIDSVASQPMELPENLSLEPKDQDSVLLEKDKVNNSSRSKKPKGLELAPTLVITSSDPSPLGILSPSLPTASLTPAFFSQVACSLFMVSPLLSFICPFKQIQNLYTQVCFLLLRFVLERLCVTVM
The following applies: protein: recombinant; tags: N-terminal GST; dsDNA, one strand shown. The gist of the method: as §1

For a further test, the target named is T4, ETV2 (Homo sapiens, UniProt O00321 1-342).
T4 sequence: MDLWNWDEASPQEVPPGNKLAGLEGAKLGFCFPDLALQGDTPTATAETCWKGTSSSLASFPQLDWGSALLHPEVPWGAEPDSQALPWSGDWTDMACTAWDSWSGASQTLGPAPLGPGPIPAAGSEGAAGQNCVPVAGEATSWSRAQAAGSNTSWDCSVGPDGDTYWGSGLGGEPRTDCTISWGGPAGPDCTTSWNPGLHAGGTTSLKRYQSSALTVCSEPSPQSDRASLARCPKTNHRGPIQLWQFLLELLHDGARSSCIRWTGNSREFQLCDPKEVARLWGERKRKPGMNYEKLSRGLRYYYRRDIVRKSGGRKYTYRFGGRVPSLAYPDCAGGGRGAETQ
To be noted: protein: recombinant; tags: N-terminal GST; dsDNA, one strand shown. A digest of the protocol: as §1

The target of the next test is T5, ELF3 (Homo sapiens, UniProt P78545 1-371).
T5 sequence: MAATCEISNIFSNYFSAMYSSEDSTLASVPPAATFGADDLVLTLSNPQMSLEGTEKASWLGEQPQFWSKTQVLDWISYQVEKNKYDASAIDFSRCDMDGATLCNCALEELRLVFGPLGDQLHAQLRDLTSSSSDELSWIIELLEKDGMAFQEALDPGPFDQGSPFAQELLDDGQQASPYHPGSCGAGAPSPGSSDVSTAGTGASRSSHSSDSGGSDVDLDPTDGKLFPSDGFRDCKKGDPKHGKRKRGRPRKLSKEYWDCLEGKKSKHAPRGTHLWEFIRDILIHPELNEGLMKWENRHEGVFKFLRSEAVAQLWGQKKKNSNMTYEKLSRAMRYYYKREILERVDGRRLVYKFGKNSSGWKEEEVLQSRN
The following applies: protein: recombinant; tags: N-terminal GST; dsDNA, one strand shown. The gist of the method:
as §1

The next test concerns the target CRX (Homo sapiens, UniProt O43186 1-299). To be noted: protein: recombinant; tags: N-terminal GST; dsDNA, one strand shown. The gist of the method: as §1
Another test addresses ETV1 (Homo sapiens, UniProt P50549 1-477). To be noted: protein: recombinant; tags: N-terminal GST; dsDNA, one strand shown. The gist of the method:
as §1

Sequence of HSF1 (Q00613 whole entry): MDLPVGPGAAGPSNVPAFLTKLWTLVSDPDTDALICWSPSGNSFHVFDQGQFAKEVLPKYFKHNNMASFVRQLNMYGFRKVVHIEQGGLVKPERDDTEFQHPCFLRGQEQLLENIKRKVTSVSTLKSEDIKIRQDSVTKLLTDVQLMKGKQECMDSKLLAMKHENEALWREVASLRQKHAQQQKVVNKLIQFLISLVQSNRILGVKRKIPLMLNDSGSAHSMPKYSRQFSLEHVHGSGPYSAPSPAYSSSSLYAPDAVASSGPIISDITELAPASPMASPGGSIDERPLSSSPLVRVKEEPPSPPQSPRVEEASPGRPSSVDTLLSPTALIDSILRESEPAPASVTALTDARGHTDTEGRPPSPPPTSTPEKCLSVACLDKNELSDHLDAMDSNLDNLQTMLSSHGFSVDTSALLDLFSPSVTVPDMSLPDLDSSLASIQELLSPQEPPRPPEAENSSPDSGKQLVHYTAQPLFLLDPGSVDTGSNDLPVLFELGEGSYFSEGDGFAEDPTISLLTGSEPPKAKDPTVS
Sequence of ETV1 (P50549 whole entry): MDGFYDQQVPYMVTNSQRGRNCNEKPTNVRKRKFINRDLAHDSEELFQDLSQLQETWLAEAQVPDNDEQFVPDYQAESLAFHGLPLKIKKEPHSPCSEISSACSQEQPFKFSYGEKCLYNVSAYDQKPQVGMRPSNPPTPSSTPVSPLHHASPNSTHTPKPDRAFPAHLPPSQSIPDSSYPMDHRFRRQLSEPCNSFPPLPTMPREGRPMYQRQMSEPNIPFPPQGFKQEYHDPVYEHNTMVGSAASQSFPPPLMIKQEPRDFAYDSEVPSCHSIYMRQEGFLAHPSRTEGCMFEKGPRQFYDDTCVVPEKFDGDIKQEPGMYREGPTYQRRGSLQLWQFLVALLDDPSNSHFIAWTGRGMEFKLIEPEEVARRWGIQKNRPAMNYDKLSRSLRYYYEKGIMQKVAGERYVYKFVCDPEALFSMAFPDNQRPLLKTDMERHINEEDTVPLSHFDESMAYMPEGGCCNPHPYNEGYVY
Sequence of ELF4 (Q99607 whole entry): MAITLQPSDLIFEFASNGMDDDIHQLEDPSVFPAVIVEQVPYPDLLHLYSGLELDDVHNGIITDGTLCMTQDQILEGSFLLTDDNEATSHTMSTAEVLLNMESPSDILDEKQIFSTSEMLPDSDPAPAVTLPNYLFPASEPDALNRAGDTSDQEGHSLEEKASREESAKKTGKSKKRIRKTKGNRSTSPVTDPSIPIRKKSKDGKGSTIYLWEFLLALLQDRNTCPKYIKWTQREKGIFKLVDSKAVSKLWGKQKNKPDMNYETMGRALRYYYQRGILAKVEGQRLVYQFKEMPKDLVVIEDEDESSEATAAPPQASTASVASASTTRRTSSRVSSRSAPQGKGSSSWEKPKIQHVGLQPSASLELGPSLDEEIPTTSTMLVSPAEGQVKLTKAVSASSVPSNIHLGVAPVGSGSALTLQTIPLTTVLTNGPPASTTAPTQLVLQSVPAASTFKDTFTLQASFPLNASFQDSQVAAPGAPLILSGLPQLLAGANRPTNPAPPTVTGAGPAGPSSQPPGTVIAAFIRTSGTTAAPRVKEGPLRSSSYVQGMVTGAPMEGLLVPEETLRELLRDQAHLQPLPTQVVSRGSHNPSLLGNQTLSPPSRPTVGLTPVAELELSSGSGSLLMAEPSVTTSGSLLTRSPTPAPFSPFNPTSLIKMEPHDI
Sequence of ETV5 (P41161 whole entry): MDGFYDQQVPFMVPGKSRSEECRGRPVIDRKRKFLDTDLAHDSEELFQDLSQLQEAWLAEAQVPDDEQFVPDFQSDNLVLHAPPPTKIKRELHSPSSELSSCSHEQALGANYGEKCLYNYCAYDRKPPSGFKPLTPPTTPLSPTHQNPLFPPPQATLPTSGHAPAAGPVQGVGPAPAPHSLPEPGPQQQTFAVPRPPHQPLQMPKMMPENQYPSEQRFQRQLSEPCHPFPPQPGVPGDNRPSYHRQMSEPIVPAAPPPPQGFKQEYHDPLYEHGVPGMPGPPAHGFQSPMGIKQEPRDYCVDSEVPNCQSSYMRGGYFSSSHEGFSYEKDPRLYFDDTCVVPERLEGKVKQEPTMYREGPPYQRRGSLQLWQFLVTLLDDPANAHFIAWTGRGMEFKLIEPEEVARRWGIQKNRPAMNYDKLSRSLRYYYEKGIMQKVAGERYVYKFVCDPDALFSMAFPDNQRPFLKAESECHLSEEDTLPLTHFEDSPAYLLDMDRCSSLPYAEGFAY
Sequence of CRX (O43186 whole entry): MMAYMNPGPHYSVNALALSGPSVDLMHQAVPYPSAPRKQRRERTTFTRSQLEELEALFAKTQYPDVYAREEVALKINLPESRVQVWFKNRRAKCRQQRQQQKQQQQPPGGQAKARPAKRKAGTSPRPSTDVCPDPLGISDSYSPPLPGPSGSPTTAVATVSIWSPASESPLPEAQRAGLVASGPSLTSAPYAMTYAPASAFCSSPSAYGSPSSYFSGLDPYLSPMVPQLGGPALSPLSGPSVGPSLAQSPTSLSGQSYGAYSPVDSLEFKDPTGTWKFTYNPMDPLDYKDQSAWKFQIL

As to ACAACT, the binding signal in the test with FEV was 1.35 fold enrichment (6-mer frequency, TF over GST control); with ETV5, 1.32 fold enrichment (6-mer frequency, TF over GST control); with HSF1 it was 1.11 fold enrichment (6-mer frequency, TF over GST control); with SPIC, 1.39 fold enrichment (6-mer frequency, TF over GST control); with ELF4 it was 1.36 fold enrichment (6-mer frequency, TF over GST control); in the test with ELK4, 1.34 fold enrichment (6-mer frequency, TF over GST control). The binding signal in the test with ETV2 was 1.29 fold enrichment (6-mer frequency, TF over GST control); with ELF3, 1.42 fold enrichment (6-mer frequency, TF over GST control); in the test with CRX, 1.02 fold enrichment (6-mer frequency, TF over GST control); with ETV1, 1.27 fold enrichment (6-mer frequency, TF over GST control).
